Measured values as given in PubChem BioAssay.
Active and inactive are the calls of the source. No rule for the calls is given here.

test: inhibitors of hydroxyurea-induced Chk1 phosphorylation, primary screen, imaging, HeLa, phospho-Chk1 antibody, percent positive cells (AID 1186); details: hydroxyurea-induced phospho-Chk1 immunofluorescence imaging, higher = more signal

Q: Which z-score does the source give for CC1=C2[C@@H](CCc3ccccc3)OB(O)C[C@@H]2[C@@H]2C(=O)N(C)C(=O)[C@@H]2C1 here?
A: Its z-score is 0.0183 (inactive).

Q: Which z-score does the source give for COCCOC(=O)N1C(=O)[C@@]2(c3cc(C#CC4(O)CCCCCC4)ccc31)[C@H](c1ccc(O)cc1)N1[C@H](c3ccccc3)[C@H](c3ccccc3)OC(=O)[C@H]1[C@@H]2C(=O)N1CCN(c2ncccn2)CC1 here?
A: Its z-score is 0.13 (inactive).

Q: Which z-score does the source give for COC(=O)[C@@]1(Cc2ccc(F)cc2)[C@H]2c3cc(C(=O)N(C)C)n(Cc4ccc(OC(F)(F)F)cc4)c3C[C@H]2CN1C(=O)c1ccccc1 here?
A: The z-score was 0.233 (inactive).

Q: With C=CCNC(=O)[C@H]1[C@@H]2C(=O)O[C@@H](c3ccccc3)[C@@H](c3ccccc3)N2[C@@H](c2ccccc2OCCO)[C@]12C(=O)N(C(=O)OCCOC)c1ccc(C#CC3(O)CCCCCC3)cc12 as the compound, how does the z-score read?
A: The z-score was -0.485 (inactive).

Q: With C=C(COC)/C(=C/C[C@H](OC(=O)c1ccncc1)c1ccccc1OCCO)c1cc(C(=O)OC)ccc1OC as the compound, how does the z-score read?
A: Its z-score is 0.127 (inactive).

Q: For CC(C)c1ccc(NN2C(C(O)c3ccc(C#N)cc3)C=CC3C(=O)N(c4ccccc4)C(=O)C32)cc1 (stereo not drawn), which z-score is on record?
A: The z-score was 0.879 (inactive).

Q: For CC(C)NC(=O)[C@@]1(c2ccc([N+](=O)[O-])cc2)CC(=O)N(C2CCCCC2)[C@@H]1c1ccc(CO)cc1, which z-score is on record?
A: Its z-score is 0.127 (inactive).

Q: With CCOC(=O)C[C@H]1[C@H](OC(=O)Cc2ccc3c(c2)OCO3)[C@@H](NC(=O)c2ccc3ccccc3n2)c2cc(OCCCO)ccc2N1C(=O)c1ccccc1 as the compound, how does the z-score read?
A: The z-score was -0.705 (inactive).

Q: Which z-score does the source give for O=c1cccc(-c2ccc([N+](=O)[O-])cc2)o1 here?
A: The z-score was -0.419 (inactive).

Q: With CC(C)N1C(=O)C[C@@](C(=O)O)(c2ccc([N+](=O)[O-])cc2)[C@H]1c1ccc(CO)cc1 as the compound, how does the z-score read?
A: Its z-score is -0.198 (inactive).

Q: With CCCCCCCCCC(O)C1C=CC2C(=O)N(c3ccccc3)C(=O)C2N1Nc1cc(OC)c(OC)c(OC)c1 (stereo not drawn) as the compound, how does the z-score read?
A: Its z-score is 0.297 (inactive).

Q: For COC(=O)[C@@]1(Cc2ccc(OC)cc2)[C@H]2c3cc(C(=O)N(C)C)n(Cc4ccc(C)o4)c3C[C@H]2CN1C(=O)c1ccccc1, which z-score is on record?
A: Its z-score is 0.046 (inactive).

Q: For [N-]=[N+]=Nc1ccccc1C[C@]1(C(=O)NCC(O)CO)COC(c2ccc(OCCCO)cc2)=N1 (stereo partly drawn), which z-score is on record?
A: The z-score was 0.0856 (inactive).

test: inhibitors of hydroxyurea-induced Chk1 phosphorylation, primary screen, imaging, HeLa, phospho-Chk1 nuclear intensity (AID 1187); details: hydroxyurea-induced phospho-Chk1 immunofluorescence imaging, higher = more signal; also: test concentration not given here

Q: For NC(=O)[C@@]1(Cc2ccccc2)COC(c2ccc(OCCCO)cc2)=N1, which z-score is on record?
A: Its z-score is 0.382 (inactive).

Q: For CCOC(=O)C[C@H]1[C@H](OC(=O)c2ccc(C(=O)c3ccccc3)cc2)[C@@H](NC(=O)c2ccc3ccccc3n2)c2cc(OCCCO)ccc2N1C(=O)Cc1ccc(OC)cc1, which z-score is on record?
A: Its z-score is -0.835 (inactive).

Q: With COC(=O)[C@@H]1N=C(c2ccc(OCCCO)cc2)O[C@@H]1c1ccccc1 as the compound, how does the z-score read?
A: Its z-score is -0.301 (inactive).

Q: Which z-score does the source give for CCOc1cc(C(O)C2C=CC3C(=O)NC(=O)C3N2Nc2ccc(Cl)cc2Cl)ccc1O (stereo not drawn) here?
A: The z-score was 0.627 (inactive).

Q: For CCOC(=O)C=Cc1cccc(C)c1O, which z-score is on record?
A: Its z-score is 0.0058 (inactive).

Q: Which z-score does the source give for COC(=O)[C@@]1(Cc2ccc(OC)cc2)[C@H]2c3cc(C(=O)N4CCCC4)n(CCO)c3C[C@H]2CN1C(=O)c1ccccc1 here?
A: Its z-score is 0.404 (inactive).

Q: Which z-score does the source give for CC1=C2[C@@H](CCc3ccccc3)OB(O)C[C@@H]2[C@@H]2C(=O)N(Cc3ccccc3)C(=O)[C@@H]2C1 here?
A: The z-score was 0.264 (inactive).

Q: With C=CC[C@@H](OC(=O)Nc1ccc(SC)cc1)c1ccc(O)c(F)c1 as the compound, how does the z-score read?
A: Its z-score is 0.539 (inactive).

Q: With COCCCNC(=O)[C@@]1(CCC(=O)OC(C)(C)C)N=C(c2ccc(OCCCO)cc2)O[C@H]1c1ccccc1N=[N+]=[N-] as the compound, how does the z-score read?
A: Its z-score is 1.43 (inactive).

Q: Which z-score does the source give for CCOC(=O)C[C@H]1[C@H](OC(=O)c2cc3ccccc3oc2=O)[C@@H](NC(=O)CC(C)C)c2cc(OCCCO)ccc2N1C(=O)c1ccc2ccccc2n1 here?
A: The z-score was -0.507 (inactive).

Q: Which z-score does the source give for Cc1ccc(C(C)CC(O)C2C=CC3C(=O)N(c4ccccc4)C(=O)C3N2Nc2ccccc2)o1 (stereo not drawn) here?
A: The z-score was -0.508 (inactive).

Q: Which z-score does the source give for CN(C)c1ccc(C(O)C2C=CC3C(=O)NC(=O)C3N2Nc2ccccn2)cc1 (stereo not drawn) here?
A: The z-score was 0.493 (inactive).

Q: For CCCCN1CC=CC23O[C@@H]4/C=C\CCCOC(=O)C4[C@H]2C(=O)N(CCO)[C@@H]3C1=O (stereo partly drawn), which z-score is on record?
A: The z-score was 0.214 (inactive).

Q: Which z-score does the source give for COc1ccc([Si](C)(C)[C@@H]2[C@@H](CCO)O[C@]3(C(=O)N(Cc4ccccc4)c4ccc(N5C(=O)c6cccc7cccc5c67)cc43)[C@H]2C)cc1 here?
A: Its z-score is -0.379 (inactive).

Q: With Oc1ccc2cc[n+](Cc3cc4c(cc3Br)OCO4)cc2c1 as the compound, how does the z-score read?
A: Its z-score is 0.225 (inactive).

Q: With CCCNC(=O)[C@@H]1c2ccccc2C(=O)N(Cc2ccc(OC(F)(F)F)cc2)[C@H]1c1ccc(CO)cc1 as the compound, how does the z-score read?
A: Its z-score is -0.366 (inactive).

Q: With COCCOC(=O)N1C(=O)[C@@]2(c3cc(C#CC4=CCCCC4)ccc31)[C@H](c1ccccc1OCCO)N1[C@H](c3ccccc3)[C@H](c3ccccc3)OC(=O)[C@H]1[C@@H]2C(=O)NC[C@H](O)c1ccccc1 as the compound, how does the z-score read?
A: The z-score was -0.175 (inactive).

Q: Which z-score does the source give for O=C1N(CCS(=O)(=O)c2ccccc2)c2ccccc2[C@H]2OC(c3ccc(OCCCO)cc3)=N[C@@]12Cc1ccccc1 here?
A: The z-score was 0.158 (inactive).

Q: For [N-]=[N+]=Nc1ccccc1C[C@]1(C(=O)NCCN2CCOCC2)COC(c2ccc(OCCCO)cc2)=N1, which z-score is on record?
A: The z-score was -0.17 (inactive).

Q: Which z-score does the source give for C=CC[C@@]1(C(=O)NCCCOC)N=C(c2ccc(OCCCO)cc2)O[C@@H]1c1ccccc1N=[N+]=[N-] here?
A: The z-score was -0.6 (inactive).

Q: Which z-score does the source give for COC(=O)C1=CC(CCCO)=CC(c2ccc(CN3CCCC3)cc2)N(Cc2cccc(OC(F)(F)F)c2)C=C1C(=O)OC (stereo not drawn) here?
A: Its z-score is -0.184 (inactive).

Q: With CCCC=C(CCC)[C@@H](NC(=O)c1cccs1)c1ccc(C(=O)OC)cc1 as the compound, how does the z-score read?
A: The z-score was -0.354 (inactive).

Q: For CC1=C2[C@@H](CCc3ccccc3)OB(O)C[C@@H]2[C@@H]2C(=O)N(C)C(=O)[C@@H]2C1, which z-score is on record?
A: The z-score was 0.0905 (inactive).

Q: For COCCOC(=O)N1C(=O)[C@@]2(c3cc(C#CC4(O)CCCCCC4)ccc31)[C@H](c1ccc(O)cc1)N1[C@H](c3ccccc3)[C@H](c3ccccc3)OC(=O)[C@H]1[C@@H]2C(=O)N1CCN(c2ncccn2)CC1, which z-score is on record?
A: Its z-score is 0.232 (inactive).

Q: For COC(=O)[C@@]1(Cc2ccc(F)cc2)[C@H]2c3cc(C(=O)N(C)C)n(Cc4ccc(OC(F)(F)F)cc4)c3C[C@H]2CN1C(=O)c1ccccc1, which z-score is on record?
A: The z-score was 0.579 (inactive).

Q: For C=CCNC(=O)[C@H]1[C@@H]2C(=O)O[C@@H](c3ccccc3)[C@@H](c3ccccc3)N2[C@@H](c2ccccc2OCCO)[C@]12C(=O)N(C(=O)OCCOC)c1ccc(C#CC3(O)CCCCCC3)cc12, which z-score is on record?
A: Its z-score is -0.428 (inactive).

Q: For C=C(COC)/C(=C/C[C@H](OC(=O)c1ccncc1)c1ccccc1OCCO)c1cc(C(=O)OC)ccc1OC, which z-score is on record?
A: Its z-score is 0.0857 (inactive).

Q: For CC(C)c1ccc(NN2C(C(O)c3ccc(C#N)cc3)C=CC3C(=O)N(c4ccccc4)C(=O)C32)cc1 (stereo not drawn), which z-score is on record?
A: The z-score was 0.815 (inactive).

Q: For CC(C)NC(=O)[C@@]1(c2ccc([N+](=O)[O-])cc2)CC(=O)N(C2CCCCC2)[C@@H]1c1ccc(CO)cc1, which z-score is on record?
A: The z-score was 0.0865 (inactive).

Q: For CCOC(=O)C[C@H]1[C@H](OC(=O)Cc2ccc3c(c2)OCO3)[C@@H](NC(=O)c2ccc3ccccc3n2)c2cc(OCCCO)ccc2N1C(=O)c1ccccc1, which z-score is on record?
A: Its z-score is -0.277 (inactive).

Q: For O=c1cccc(-c2ccc([N+](=O)[O-])cc2)o1, which z-score is on record?
A: The z-score was -0.202 (inactive).

Q: For CC(C)N1C(=O)C[C@@](C(=O)O)(c2ccc([N+](=O)[O-])cc2)[C@H]1c1ccc(CO)cc1, which z-score is on record?
A: Its z-score is -0.0057 (inactive).

Q: For CCCCCCCCCC(O)C1C=CC2C(=O)N(c3ccccc3)C(=O)C2N1Nc1cc(OC)c(OC)c(OC)c1 (stereo not drawn), which z-score is on record?
A: The z-score was 0.0284 (inactive).

Q: Which z-score does the source give for COC(=O)[C@@]1(Cc2ccc(OC)cc2)[C@H]2c3cc(C(=O)N(C)C)n(Cc4ccc(C)o4)c3C[C@H]2CN1C(=O)c1ccccc1 here?
A: The z-score was 0.304 (inactive).

Q: Which z-score does the source give for [N-]=[N+]=Nc1ccccc1C[C@]1(C(=O)NCC(O)CO)COC(c2ccc(OCCCO)cc2)=N1 (stereo partly drawn) here?
A: The z-score was 0.636 (inactive).
